The record followed here is ChEMBL document CHEMBL4296183, “CO-ADD screening of NIH NCI Natural Product Set III” (2020).

Broadly, the Inhibition is the drop in the measured response relative to a control, in per cent.

Test [1] deals with Staphylococcus aureus. The test can be described thus: Antibacterial activity against Staphylococcus aureus MRSA ATCC 43300 (CO-ADD:GP_020); MIC in CAMBH media using NBS plates, by Resazurin F(560/590). It is filed as functional. The conditions noted are these: Concentration 20 uM, ASSAY_TEST Inhibition of Bacterial Growth, detection method Resazurin, Fluorescence (ex560/em590), MEDIA CAMHB, plate type 384well, CORNING #3640, time 18 hr. On the technique in general: The colour change of resazurin is a common sign of viable cells or microbes.

In test [2] the test system is Acinetobacter baumannii. The test can be described thus: Antibacterial activity against Acinetobacter baumannii ATCC 19606 (CO-ADD:GN_034); MIC in CAMBH media using NBS plates, by Resazurin F(560/590). It is filed as functional. The conditions noted are these: Concentration 20 uM, ASSAY_TEST Inhibition of Bacterial Growth, detection method Resazurin, Fluorescence (ex560/em590), MEDIA CAMHB, plate type 384well, CORNING #3640, time 18 hr.

In test [3] the test system is Escherichia coli. The test can be described thus: Antibacterial activity against Escherichia coli ATCC 25922 (CO-ADD:GN_001); MIC in CAMBH media using NBS plates, by Resazurin F(560/590). It is filed as functional. The conditions noted are these: Concentration 20 uM, ASSAY_TEST Inhibition of Bacterial Growth, detection method Resazurin, Fluorescence (ex560/em590), MEDIA CAMHB, plate type 384well, CORNING #3640, time 18 hr.

Test [4] has as its system Klebsiella pneumoniae. The conditions noted are these: Concentration 20 uM; ASSAY_TEST Inhibition of Bacterial Growth; detection method Absorption (OD600); MEDIA CAMHB; plate type 384well; NBS; CORNING #3640; time 18 hr.
Test [5] relates to Candida albicans. The conditions noted are these: 20 µM.
Test [6] concerns Cryptococcus neoformans. The settings on record: Concentration 20 uM; ASSAY_TEST Inhibition of Fungal Growth; detection method Resazurin; Absorption (OD600-OD570); plate type 384well; NBS; CORNING #3640.

For part of these data: Results with a measured potency or affinity are listed apart.

Consider `CC1CCC2C(C)C3C(CC4C5CC=C6CC(OC7OC(CO)C(O)C(OC8OC(CO)C(O)C(O)C8O)C7OC7OC(C)C(O)C(O)C7O)CCC6(C)C5CCC43C)N2C1.Cl` (stereo not given), for which the Inhibition in test [1] was -4.66%; in test [2], -5.32%; in test [3] it was -0.39%; in test [4], 4.14%; in test [5] it was -2.24%; in test [6] it was -10.4%.

For the molecule `C=C1C(C)C2C(Cc3ccccc3)NC(=O)C23C(OC(C)=O)/C=C/C(C)(O)CC(C)C/C=C/C3C1O` (stereo not given), the Inhibition in test [1] is -5.72%; in test [2], -9.16%; in test [3], -0.68%; in test [4], -1.52%; in test [5], 1.45%; in test [6], -3.95%.

On to `COc1cccc2c1cc([N+](=O)[O-])c1c(C(=O)O)cc3c(c12)OCO3` [ARISTOLOCHIC ACID], for which the Inhibition in test [1] was -13.97%; in test [2] it was -2.12%; in test [3], 5.35%; in test [4], -1.07%; in test [5], 8.48%; in test [6], -6.51%.

On to `CCC/C=C/C=C/C(=O)OC1/C(=C/C(=O)OC)CC2CC(C(C)O)OC(=O)CC(O)CC3CC(OC(C)=O)C(C)(C)C(O)(CC4C/C(=C/C(=O)OC)CC(/C=C/C(C)(C)C1(O)O2)O4)O3` (stereo not given), for which the Inhibition in test [1] was 15.23%; in test [2], -8.5%; in test [3], 2.2%; in test [4] it was 8.82%; in test [5], -7.78%; in test [6], -7.31%.

Consider `CC[C@@]1(O)C(=O)OCc2c1cc1n(c2=O)Cc2cc3ccccc3nc2-1` [CAMPTOTHECIN], for which the Inhibition was 9.46% in test [1]; -0.94% in test [2]; 5.98% in test [3]; 5.61% in test [4]; 4.14% in test [5]; -6.71% in test [6].

For the molecule `C=C1C(=O)OC2C1CCC(C)C1(O)C=CC(=O)C21C` (stereo not given), the Inhibition in test [1] was -5.72%; in test [2], -10.47%; in test [3], 2.36%; in test [4], 3.79%; in test [5], -0.93%; in test [6] it was -3.28%.

With `CCN1C[C@]2(COC)[C@H](O)C[C@H](OC)[C@]34C1[C@H]([C@H](OC)[C@H]23)[C@]1(OC(C)=O)[C@H]2[C@@H](OC(=O)c3ccccc3)[C@](O)(C[C@H]24)[C@@H](OC)[C@@H]1O`, the Inhibition in test [1] was 12.16%; in test [2] it was -8.01%; in test [3], 7.77%; in test [4], 3.92%; in test [5], -0.67%; in test [6] it was -9.39%.

Turning to `CO[C@@H]1[C@H](O)CC[C@]2(CO2)[C@H]1[C@@]1(C)O[C@@H]1CC=C(C)C`, the Inhibition in test [1] was 4.97%; in test [2], 1.38%; in test [3], 4.31%; in test [4], 14.33%; in test [5] it was 4.27%; in test [6] it was -4.91%.

For the molecule `O=P1(N(CCCl)CCCl)NCCCO1` (stereo not given) [CYCLOPHOSPHAMIDE ANHYDROUS], the Inhibition was 22.17% in test [1]; -9.14% in test [2]; 1.21% in test [3]; 1.43% in test [4]; -2.64% in test [5]; -8.46% in test [6].

Turning to `COc1ccc(C(=O)O[C@H]2CC[C@@]3(C)[C@@H]4CC[C@H]5[C@]6(O)C[C@H](O)[C@@]7(O)[C@@H](CN8C[C@@H](C)CC[C@H]8[C@@]7(C)O)[C@]6(O)C[C@@]53OC24O)cc1OC`, the Inhibition is 16.97% in test [1]; -4.41% in test [2]; 7.62% in test [3]; 3.66% in test [4]; -1.53% in test [5]; -9.31% in test [6].

`CC(=O)O[C@@H]1[C@@H](O)C2=C3[C@]4(C)[C@@H]1C(C)(C)C(=O)C[C@@H]4[C@]3(O)[C@H](OC(C)=O)[C@@]1(C[C@@H]1C)C2=O`: the Inhibition was 17.09% in test [1]; -6.85% in test [2]; 0.22% in test [3]; 10.98% in test [4]; -0.55% in test [5]; -8.42% in test [6].

Turning to `COc1c2c(c(CC=C(C)C)c3oc(=O)c(-c4ccc(O)cc4)c(O)c13)OC(C)(C)C=C2` [LONCHOCARPIC ACID], the Inhibition in test [1] was 25.18%; in test [2] it was -13.6%; in test [3], 7.94%; in test [4] it was -4.69%; in test [5], -1.79%; in test [6] it was -11.25%.

Take `COc1ccc2c(c1OC)CN1CCc3cc4c(cc3C1C2)OCO4` (stereo not given) [TETRAHYDROBERBERINE]: the Inhibition was 10.57% in test [1]; -8.62% in test [2]; 7.87% in test [3]; -2.26% in test [4]; -1.05% in test [5]; -13.18% in test [6].

For the molecule `OC1CN2CC[C@H](O)[C@@H]2C(O)[C@@H]1O` (stereo not given in full), the Inhibition in test [1] was -15.58%; in test [2] it was -6.5%; in test [3] it was 3.63%; in test [4], -1.47%; in test [5], 2.3%; in test [6], -9.42%.

Turning to `COc1ccc2c3c([nH]c2c1)[C@H](C=C(C)C)N1C(=O)[C@@H]2CCCN2C(=O)[C@@H]1C3` [FUMITREMORGIN], the Inhibition in test [1] was -0.07%; in test [2], 0.14%; in test [3], 5.9%; in test [4] it was -0.45%; in test [5] it was 1.52%; in test [6], -5.88%.
